This is an account of results in PubChem BioAssay (NCATS).

The target of test [1] is Glutathione peroxidase 1 (Homo sapiens) (UniProt P07203). Briefly: Primary qHTS Assay for Inhibitors of Recombinant Selenoprotein Glutathione Peroxidase 1 (GPX1) (AID 1845191). For activity, negative = inhibition: % is set by controls: 0 for no effect and ±100 for the full control effect. Note: nearly all actives have a fitted effect of over 65% in size. The following applies: recombinant GPX1, GR-coupled NADPH fluorescence, 15 min; series mostly up to 48.8 µM. The method, boiled down: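 Recombinant GPX1 (10 nM final) was preincubated with compound for 30 min at room temperature, then reacted with 1 mM GSH, 0.5 mM CHP, 0.5 mM NADPH and 100 nM glutathione reductase; NADPH fluorescence (340/450 nm) was read at 0 and 15 min.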
Sequence of Glutathione peroxidase 1 (Homo sapiens) (P07203 whole entry, looked up): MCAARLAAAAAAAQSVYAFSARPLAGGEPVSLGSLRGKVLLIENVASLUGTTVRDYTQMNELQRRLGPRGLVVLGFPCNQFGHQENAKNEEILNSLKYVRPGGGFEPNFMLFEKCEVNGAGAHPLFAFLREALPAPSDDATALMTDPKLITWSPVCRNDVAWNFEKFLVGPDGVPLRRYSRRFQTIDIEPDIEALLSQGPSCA

Test [2] has as its target Phospholipid hydroperoxide glutathione peroxidase GPX4 (Homo sapiens) (UniProt P36969). The test can be described thus: Primary qHTS Assay for Inhibitors of Recombinant Selenoprotein Glutathione Peroxidase 4 (GPX4) (AID 1845192). Note: % is set by controls: 0 for no effect and ±100 for the full control effect; nearly all actives have a fitted effect of over 65% in size. The following applies: recombinant GPX4, GR-coupled NADPH fluorescence, 15 min; series mostly up to 50 µM. In short, it runs like this:
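GR-coupled readout: 100 nM GR, 1 mM GSH, 0.5 mM NADPH; NADPH fluorescence (ex 340/em 450 nm) read at t=0 and after 15 min RT. GPX4 200 nM, preincubated 30 min with compound; substrate 0.5 mM CHP.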
Background: qHTS replaces the single test concentration by a dilution series.

For test [3], the target named is Luciferin 4-monooxygenase (Photinus pyralis) (UniProt P08659). The test can be described thus: Primary firefly luciferase (FLuc) qHTS assay for identification of artifact compounds. (AID 1845220).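 For activity change, negative = inhibition: plate controls were DMSO vehicle for no effect and no enzyme for full effect.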 Note: nearly all actives have a fitted effect of over 60% in size. To be noted: purified firefly luciferase, luminescence, 5 min; series mostly up to 54.1 µM. In short, it runs like this:
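qHTS, 15 min compound preincubation with substrate (10 uM luciferin, 10 uM ATP) at RT, then 10 nM FLuc; 5 min; luminescence; % inhibition vs no-enzyme/DMSO controls, 4-parameter Hill fit.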

Test [4] in a line: Primary fluorescence-based thiol-reactive (MSTI) qHTS assay for identification of artifact compounds. (AID 1845221).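 For activity change, negative = thiol reactive: thiol-reactive compounds lower the probe fluorescence signal.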 Note: nearly all actives have a fitted effect of over 65% in size. Note: potency is the fitted concentration of half-maximal effect. The following applies: MSTI thiol-reactivity probe, 1 h; series mostly up to 53.8 µM. The method, boiled down:
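Reactivity toward the thiol probe MSTI (4 uM) is scored by fluorescence at Ex/Em 525/598 nm after 1 h at room temperature. Acetyl-MSTI and MSTI define the activity scale.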

For test [5], the system named is Nanoluciferase (engineered Oplophorus gracilirostris luciferase). The test can be described thus: Primary Nanoluciferase (NLuc) qHTS assay for identification of artifact compounds. (AID 1845222).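 Note: 0% = DMSO and -100% = no enzyme.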 The following applies: NLuc-conditioned medium, Nano-Glo luminescence, 5 min; series mostly up to 54.1 µM. In short, it runs like this: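 Luminescence read-out of secreted NLuc in S16 cell conditioned medium (1:55); compounds tested with 15 min RT preincubation, then Nano-Glo substrate 1:100, 5 min. % inhibition vs no-enzyme and DMSO controls, 4-parameter Hill fit.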

Test [6] can be described thus: Primary redox qHTS assay for identification of artifact compounds. (AID 1845223).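 Note: 0% = DMSO and 100% = reference compound.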 To be noted: Amplex Red/HRP redox cycling with DTT, fluorescence; series mostly up to 53.8 µM. The method, boiled down:
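Amplex Red (25 uM) and HRP (250 mU/mL) in HBSS, with compounds for 15 min, then 250 uM DTT for 30 min, room temperature, dark. Fluorescence 525/598 nm read; normalized to DMSO and 10 uM DA3003; Hill fit.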

Structures are written as SMILES. Values without a mark were called inactive. Results filed as inconclusive are left out. Active and inactive are the calls of the source. Calls come from the whole dose curve; as a rule, active = well fitted curve in the direction sought with a large enough effect; inconclusive = small, poorly fitted or top-dose-only effect, or another doubt; inactive = no such curve, though single readings can be large; an effect the other way counts as inactive or inconclusive.

Sequence of Phospholipid hydroperoxide glutathione peroxidase GPX4 (Homo sapiens) (P36969 whole entry, looked up): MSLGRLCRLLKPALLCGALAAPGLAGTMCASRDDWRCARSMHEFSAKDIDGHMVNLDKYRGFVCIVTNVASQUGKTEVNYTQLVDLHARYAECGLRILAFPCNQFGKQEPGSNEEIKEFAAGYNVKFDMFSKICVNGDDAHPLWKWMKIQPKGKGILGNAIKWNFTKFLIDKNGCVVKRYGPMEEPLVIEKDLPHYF

As to `Cc1c(C2=CCN(C(=O)N(C)C(C)C)CC2)nnn1-c1cccnc1F`, the Potency result in test [1], in test [2], in test [3], in test [4], in test [5] and in test [6] was “inactive” in each case.
On to `O=c1cc(N2CCOCC2)nc2c3ccccc3ccn12`, for which the Potency entry in test [1], in test [2], in test [3], in test [4], in test [5] and in test [6] was “inactive” in each case.
As for `CC(=O)O[C@H]1CC[C@]2(C)[C@H]3CC[C@]4(C)Oc5oc(C)cc(=O)c5C[C@H]4[C@]3(C)CC[C@H]2C1(C)C`, the Potency entry in test [1], in test [2], in test [3], in test [4], in test [5] and in test [6] was “inactive” throughout.
For `O=C(NCc1ccc(OC(F)(F)F)cc1)C1c2c(F)cccc2C(=O)N1CCc1ccccn1` (stereo not given), the Potency result in test [1], in test [2], in test [3], in test [4], in test [5] and in test [6] was “inactive” throughout.
Take `Cn1c(=O)c2c(ncn2Cc2ccc(C(C)(C)C)cc2)n(C)c1=O`: the Potency entry in test [1], in test [2], in test [3], in test [4], in test [5] and in test [6] was “inactive” in each case.
In the case of `CCC(C)C(=O)O[C@H]1[C@H](O)[C@@]2(COC(C)=O)C(CC1(C)C)C1=CCC3[C@@]4(C)CC[C@H](O[C@@H]5O[C@H](C(=O)O)[C@@H](O)[C@H](O)[C@H]5O)[C@@](C)(CO)C4CC[C@@]3(C)[C@]1(C)C[C@@H]2O` (stereo not given in full), the Potency result in test [1] and in test [2] was “inactive” in each case. Also, the outcome in test [3] is “inactive [at 11.6 µM]”. The activity change, negative = thiol reactive in test [4] is 57.8% [at 11.5 µM]. Also, in test [5], the activity, negative = inhibition was 3.16% [at 11.6 µM]. Also, in test [6], the redox activity (% of DA3003) is 14.3% [at 11.5 µM].
With `C=C1C(=O)O[C@@H]2C[C@@]3(C)CCCC(=C)[C@]3(O)C[C@H]12`, the Potency entry in test [1], in test [2], in test [3], in test [4], in test [5] and in test [6] was “inactive” in each case.
`C=C1C(=O)OC2C3=C(C)C(=O)CC3C(C)CC(O)C12` (stereo not given): the Potency result in test [1], in test [2], in test [3], in test [5] and in test [6] was “inactive” throughout. In addition, the Potency in test [4] was 11.9 µM (active).
Take `COc1ccc(CCCN2CCC(COC(c3ccccc3)c3ccccc3)CC2)cc1`: the Potency result in test [1], in test [2], in test [3], in test [4], in test [5] and in test [6] was “inactive” throughout.
As to `CC(C)(C)[C@H](NC(=O)c1ccc(N)c(Cl)c1)C(=O)N1CCC[C@H]1C(=O)N[C@H](C#N)CC(=O)O`, the Potency entry in test [1], in test [2], in test [3], in test [4], in test [5] and in test [6] was “inactive” each time.
For `CCCC(Nc1nc(-c2ccc(NC(=O)NCC)c(OC)c2)ncc1C)c1cccnc1` (stereo not given), the Potency result in test [1], in test [2], in test [3], in test [4], in test [5] and in test [6] was “inactive” in each case.
As to `Cc1nc(Nc2ccc(F)cc2)nc(N2CCc3ccccc3C2C)c1C` (stereo not given), the Potency entry in test [1], in test [2], in test [3], in test [4], in test [5] and in test [6] was “inactive” each time.
On to `CC(C)c1ccc(NC(=O)Cn2cnc3c2c(=O)n(C)c(=O)n3C)cc1`, for which the Potency result in test [1], in test [2], in test [3], in test [4], in test [5] and in test [6] was “inactive” each time.
Take `CC1OC(=O)C[C@@H]2C(C(=O)O)=CO[C@@H](O[C@H]3O[C@H](CO)[C@@H](O)[C@H](O)[C@H]3O)[C@H]12` (stereo not given in full): the Potency entry in test [1], in test [2], in test [3], in test [4], in test [5] and in test [6] was “inactive” throughout.
As for `Cc1noc(C)c1-c1cc(O)cc(C(O)c2ccccc2)c1` (stereo not given), the Potency entry in test [1], in test [2], in test [3], in test [4], in test [5] and in test [6] was “inactive” throughout.
Turning to `C[C@@H]1CC[C@]2(C(=O)O)CC[C@]3(C)C(=CCC4[C@@]5(C)CC[C@H](O)[C@](C)(C(=O)O)C5CC[C@]43C)C2[C@]1(C)O` (stereo not given in full), the Potency entry in test [1], in test [2], in test [3], in test [4], in test [5] and in test [6] was “inactive” each time.
`COc1ccc(C2(CNC(=O)c3ccc(NC(=O)c4ccco4)cc3)CCOCC2)cc1`: the Potency result in test [1], in test [2], in test [3], in test [4], in test [5] and in test [6] was “inactive” each time.
As for `CC1CCCC(O)CCC/C=C/c2cc(OS(=O)(=O)O)cc(O)c2C(=O)O1` (stereo not given), the Potency entry in test [1], in test [2], in test [3], in test [4], in test [5] and in test [6] was “inactive” throughout.
Consider `O=C(CNC(=O)c1cccc(C(F)(F)F)c1)N[C@@H]1CCN(Cc2ccc(Cl)cc2)C1`, for which the Potency result in test [1], in test [2], in test [3], in test [4], in test [5] and in test [6] was “inactive” each time.
On to `COC1C(O)C(OC2CCC3(C)C(CCC45CCC6C7(COC(=O)C7)OC4(O)C6(C)CCC35)C2)OC(C)C1OC1OC(CO)C(OC2OC(CO)C(O)C(O)C2O)C(O)C1O` (stereo not given), for which the Potency result in test [1] and in test [2] was “inactive” each time. In addition, the activity change, negative = inhibition in test [3] was 0.42% [at 11.6 µM]. For the same compound, the activity change, negative = thiol reactive in test [4] was 19.5% [at 11.5 µM]. The activity, negative = inhibition in test [5] was 4.19% [at 11.6 µM]. The redox activity (% of DA3003) in test [6] is 3.19% [at 11.5 µM].
